Laboratory results: PubChem BioAssay AID1578 (Sanford-Burnham Center for Chemical Genomics, 2009)
Among all 290,000 compounds or so, about 3,000 (1%) were called active. Only a selection was taken, and actives are over-represented in it overall. A number with no mark means an inactive call. No stated cut-off is given here; in the data, active means inhibition mostly above about 36% (no sharp cut-off); inactive means mostly below about 34%.

assay: NOD1 signaling inhibitors, primary screen, cell-based, luminescence, uHTS (AID 1578); settings: NOD1-driven NF-kB luciferase reporter cells, at 4 µM, hits give high values;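 further: HEK-293T reporter cells stimulated with the NOD1 agonist gamma-tri-DAP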

Row | Compound | inhibition
1 | CCC(O)(CC)C(=O)N/N=C/c1cc(Br)cc(Br)c1O | 1.3%
2 | CCOC(=O)N1CCC(Nc2c(Nc3cccc(CC)c3)c(=O)c2=O)CC1 | 18.1%
3 | Cc1ccc(-n2[nH]c(C)c(C=NC34CN5CN(CN(C5)C3)C4)c2=O)cc1C | 9.5%
4 | Cc1ccc(-c2ccc(S(=O)(=O)NCC3CCCO3)cc2)cc1 (centres undefined) | 47.8%
5 | CCNC(=S)Nc1ccc(N(c2ccccc2)C(C)C)cc1 | -9.8%
6 | NC1=NC(=O)/C(=C/c2cn(CCC(=O)O)nc2-c2ccc(Cl)cc2)S1 | -34.5%
7 | O=C(O)CSCC(=O)N1N=C2/C(=C/c3ccccc3)CCCC2C1c1ccccc1 (centres undefined) | -13.2%
8 | COc1ccc2[nH]c(=O)c(CN(Cc3cccnc3)C(=S)NCC3CCCO3)cc2c1 (centres undefined) | -30.3%
9 | Cc1ccc2cc(C#N)c(NCc3ccco3)nc2c1 | -2.1%
10 | CC(C)(C)c1cc(CCC(=O)NCCc2ccccn2)cc(C(C)(C)C)c1O | -9.5%
11 | CCCc1nnc(NC(=O)CCC(=O)NC2CCCc3ccccc32)s1 (centres undefined) | 89.6% (active)
12 | COc1ccc(CNC(=O)CSc2nnc(NC(=O)c3ccccc3F)s2)cc1 | -52.7%
13 | CN(C)/C=C(\C=N\OCc1ccc(Cl)cc1Cl)C(=O)Nc1ccc(Cl)c(Cl)c1 | 95.7% (active)
14 | CC(=O)c1ccc(NC(=O)C2CCCN(C(=O)c3ccc(Cl)cc3)C2)cc1 (centres undefined) | -22.6%
15 | Cc1ccc(C(=O)n2nc(-c3ccco3)nc2N)cc1 | -20.6%
16 | Cc1nnc(NC(=O)CCS(=O)(=O)Cc2ccccc2)s1 | -5.2%
17 | COc1ccc(OCC(=O)N/N=c2\oc3c(OC)cccc3cc2C(N)=O)cc1 | -30.3%
18 | CC(=O)N1CCc2cc(S(=O)(=O)Nc3cccc(C(F)(F)F)c3)ccc21 | 30.6%
19 | CC1CCCN(c2ncnc3c2cnn3-c2ccccc2)C1 (centres undefined) | 0.1%
20 | COc1ccccc1NS(=O)(=O)c1cc(NC(=O)c2cc(=O)[nH]c3ccccc23)ccc1N1CCOCC1 | 0.5%
21 | CCc1ccnc(NS(=O)(=O)c2ccc3c(c2)CCO3)c1 | -5.6%
22 | COc1cc(NC(=O)CN(c2ccc(C)cc2)S(=O)(=O)c2c(C)noc2C)cc(OC)c1 | -34.4%
23 | COc1ccccc1Oc1nc(-c2ccccc2)cc(C)c1S(C)(=O)=O | -16.2%
24 | O=C(c1cc(COc2ccc3ncccc3c2)on1)N1CCCC1 | 19.1%

Row | Compound | inhibition
25 | CCOc1ccc(OCC)c(S(=O)(=O)NCc2cccnc2)c1 | -17.5%
26 | CCOC(=O)C(=O)N1CCN(c2nc(-c3ccc(Cl)cc3)cs2)CC1 | -19.1%
27 | CCOC(=O)c1c(N)sc(C(=O)Nc2ccccc2)c1C | -18.7%
28 | CCOc1ccc(OCC)c(NC(=O)CN2CCN(c3cccc(C)c3)C(C)C2)c1 (centres undefined) | 29.9%
29 | CCCCC(=O)Nc1cc(NC(=O)CC)ccc1Cl | -13.8%
30 | C=CCn1c(SCc2cc(=O)n3cc(C)ccc3n2)nnc1-c1ccc(F)cc1 | -11.1%
31 | CC(C)[C@H](N)c1nnc(SCc2ccc(Cl)cc2)o1 | -4.6%
32 | CC(C)N1C/C(=C/c2ccsc2)C(=O)/C(=C/c2ccsc2)C1 | 80.5% (active)
33 | CCOC(=O)Cn1c(C)c(Br)c(COC)c(C#N)c1=O | -13.2%
34 | Brc1ccc(-c2ccc(/C=N/Nc3nncc(-c4ccccc4)n3)o2)cc1 | -106%
35 | Cc1cc(C(=O)CCl)c(C)n1CC1COc2ccccc2O1 (centres undefined) | 51.3% (active)
36 | O=C(NC1=C(NC2CCS(=O)(=O)C2)C(=O)c2ccccc2C1=O)c1ccccc1 (centres undefined) | 104% (active)
37 | COC(=O)c1c(-c2ccccc2)csc1NC1=NS(=O)(=O)c2ccccc21 | 82.4% (active)
38 | Cn1c(=S)[nH]c2[nH]c(=O)cnc2c1=O | -2.8%
39 | CC(C)(C)NC(=O)N1CCCN(c2ccc(C(F)(F)F)cn2)CC1 | -7.3%
40 | CCc1ccccc1NC(=O)CCC(=O)N1CCSc2ccccc21 | -3%
41 | CC(NC(=O)CN1CCCC1)C12CC3CC(CC(C3)C1)C2 (centres undefined) | 1.9%
42 | COc1ccc(C(=O)C2CCN(CC(=O)Nc3ccc(OC)cc3OC)CC2)cc1 | -10.7%
43 | Cc1ccc2c(N)c(C)ccc2c1 | -4.1%
44 | Cc1ccc(-c2nc3[nH]c(=O)cc(NC(=O)c4cccs4)n3n2)cc1 | -1.6%
45 | CCOc1ccc(OCc2ccc(C(=O)NC(C)C)o2)cc1 | -2.6%
46 | O=C(CN1C(=O)NC2(CCCCC2)C1=O)N1CCN(S(=O)(=O)c2ccccc2)CC1 | -35.1%
47 | O=C(Nc1cc2ccccc2oc1=O)c1ccccc1 | 22.4%
48 | COc1ccc(NC(=O)CN(c2ccc(OC)cc2)S(=O)(=O)c2c(C)nn(C)c2C)cc1 | -15.1%

Row | Compound | inhibition
49 | O=C(NCCCCc1ccccc1)Nc1ccc(F)cc1 | -30.8%
50 | CN(C)CCCn1c(N)c(C#N)c2nc(C#N)c(C#N)nc21 | 76.3% (active)
51 | COc1ccccc1-c1nc(-c2ccccn2)no1 | 27.3%
52 | CCCCN(C)S(=O)(=O)c1cc2c3c(c1)CCC(=O)N3CCC2 | -4.1%
53 | CCCCCCc1cc2cc(S(=O)(=O)c3ccc(C)cc3)c(=O)oc2cc1O | -36.3%
54 | COc1ccc(NC(=O)CSc2nc(N)c(NC(=O)c3cccs3)c(=O)[nH]2)cc1 | -4.6%
55 | COc1cccc(C(C)NC(=S)NCc2ccc(F)cc2)c1 (centres undefined) | 20.3%
56 | COc1ccccc1CNC(=O)c1ccccc1OC | -29.5%
57 | COc1cc(/C=N/O)cc(Br)c1OC | 6.6%
58 | CC(c1ccon1)N(C)Cc1c(C(=O)N(C)Cc2ccccc2)nc2ccccn12 (centres undefined) | -38.7%
59 | O=C(O)c1cccc(Nc2ncnc3ccc(Br)cc23)c1 | -10.3%
60 | Oc1nc(Nc2ccccc2)sc1/C=C1\C=Nc2ccccc21 | -13.5%
61 | CCOc1ccccc1NC(=O)c1ccc(CN2CCc3ccccc3C2)cc1 | 25.2%
62 | CC1CN(Cc2nc3c(c(=O)[nH]c(=O)n3C)n2CCN2CCOCC2)CC(C)O1 (centres undefined) | 7.3%
63 | Cc1cc(C)n(CC(=O)NCc2cc(-c3nn(C)c(=O)c4ccccc34)ccc2C)n1 | -14%
64 | COc1ccc(NC(=S)N2CCN(c3ccccn3)CC2)cc1 | -4.7%
65 | CC(C)(C)n1cnc2cc(NC(=O)c3ccccc3)ccc21 | -12.2%
66 | OC(COc1ccccc1)CN1CCC(Cc2ccccc2)CC1 (centres undefined) | -20.8%
67 | CCN1CCN(C(=O)Cn2nc(C)c3sc4ccccc4c3c2=O)CC1 | -12.8%
68 | Cc1ccc(-c2nn(C)c(=O)c3ccccc23)cc1CNC(=O)Cn1nc(-c2ccccc2)c2ccccc2c1=O | 12.8%
69 | COc1cc(/C=N/NS(=O)(=O)c2ccc(C)cc2)ccc1OCc1ccc(C(=O)O)cc1 | 18.4%
70 | FC(F)(F)Oc1ccc(NC(=S)Nc2ccccc2N2CCOCC2)cc1 | 4.5%
71 | Cc1nnc(SCC(=O)O)s1 | -10.4%
72 | Clc1ccc(CNCC2CCCO2)cc1 (centres undefined) | 5.9%

Row | Compound | inhibition
73 | Fc1ccccc1Cc1nnc2n1N=C(c1ccc(Cl)cc1)CS2 | -16%
74 | C=CCc1cc(S(=O)(=O)c2ccc(O)c(CC=C)c2)ccc1O | 47.4% (active)
75 | CS(=O)(=O)N(CCC#N)Cc1ccc(C=O)o1 | -32.9%
76 | Cc1ccc2c(c1)c1c(n2CC(O)Cn2ccnc2C)C(=O)CCC1 (centres undefined) | -18.6%
77 | O=C(O)COc1ccccc1C(Nc1cccnc1)c1cc(Cl)c2cccnc2c1O (centres undefined) | -3.2%
78 | O=C(CCS(=O)(=O)c1ccccc1)Nc1ccccc1N1CCOCC1 | -9%
79 | COc1ccc(CCC(=O)N(c2nnc(-c3cccnc3)s2)C(C)C)cc1 | -14.2%
80 | CCN1C=C(Cc2ccc(F)cc2)C2=C(C1)C(c1ccc(F)cc1)C(C#N)=C(N)O2 (centres undefined) | 21.1%
81 | Cc1cc(C)cc(Oc2ccc(N)cc2)c1 | -28.1%
82 | CC(C)NC(=O)CN1C(=O)C(=O)c2ccccc21 | 15.8%
83 | O=C(Nc1nccs1)c1ccc(N2CCOCC2)c([N+](=O)[O-])c1 | -45.2%
84 | Cc1nnc(NC(=O)c2cccc(S(=O)(=O)N3CCc4ccccc43)c2)s1 | 11.7%
85 | O=C(Nc1cccc(-c2nnc(-c3ccccc3)o2)c1)C1CCCCC1 | 30.6% (active)
86 | Cc1ccc(C(=O)O/N=C(\N)c2ccccn2)cc1 | 11.3%
87 | NC(=O)c1ccc(NC(=O)CCNC(=O)c2ccco2)cc1 | 0%
88 | CCOc1cccc(NC(=O)C2CC(=O)N(C)C(=Nc3ccccc3)S2)c1 (centres undefined) | 5.5%
89 | O=C(Nn1cc(C(=O)Nc2ccccc2F)c2ccccc2c1=O)c1cnccn1 | 47.1% (active)
90 | COc1ccc(S(=O)(=O)Nc2ccccc2C(=O)N2CCCCC2)cc1C | -14.5%
91 | CCc1cc(/C(Cc2ccccn2)=N\Nc2ccccc2)c(O)cc1O | -20.2%
92 | Cc1ccc2nc(-c3ccc(NC(=O)c4cccnc4)cc3)oc2c1 | 58.7% (active)
93 | CN(C)C(=O)CN1C(=O)NC2(CCCc3ccccc32)C1=O (centres undefined) | -1.9%
94 | CN(C)Cc1nc2c([nH]1)c(=O)n(C)c(=O)n2C | 1.7%
